# Results taken from PubChem BioAssay (NCATS).
# Results filed as inconclusive are left out. A call without a number means that no potency is given here. A number with no mark means an inactive call. The source made the active and inactive calls. Calls follow the shape of the dose curve; as a rule, active = well fitted inhibition curve with a large enough effect; inconclusive = small, poorly fitted or top-dose-only effect; inactive = flat fitted curve, though single readings scatter.
# Assays:
# P94_40 = assay: qHTS profiling for inhibitors of Plasmodium falciparum proliferation (AID 504749); also: potency is read from the fitted curve at half-maximal effect; conditions: P. falciparum in erythrocytes, SYBR Green DNA, 72 h; series mostly up to 28.7 µM
# Summary of the method: (§1)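 SYBR Green fluorescence (ex 485 nm, em 535 nm) reports parasite DNA after 72 h compound exposure of infected red cells at 0.3% parasitemia, 2.5% hematocrit; signal normalized to 0.29 uM artemisinin and vehicle wells.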
# PAD = assay: as above; conditions: P. falciparum in erythrocytes, SYBR Green DNA, 72 h; series mostly up to 28.7 µM
# Summary of the method: as §1
# PC15 = assay: as above; conditions: P. falciparum in erythrocytes, SYBR Green DNA, 72 h; series mostly up to 28.7 µM
# Summary of the method: as §1
# PC26 = assay: as above; conditions: P. falciparum in erythrocytes, SYBR Green DNA, 72 h; series mostly up to 28.7 µM
# Summary of the method: as §1
# PC49 = assay: as above; conditions: P. falciparum in erythrocytes, SYBR Green DNA, 72 h; series mostly up to 28.7 µM
# Summary of the method: as §1
# SC27B = assay: as above; conditions: P. falciparum in erythrocytes, SYBR Green DNA, 72 h; series mostly up to 28.7 µM
# Summary of the method: as §1
# TAB109 = assay: as above; conditions: P. falciparum in erythrocytes, SYBR Green DNA, 72 h; series mostly up to 28.7 µM
# Summary of the method: as §1
# TAB113 = assay: as above; conditions: P. falciparum in erythrocytes, SYBR Green DNA, 72 h; series mostly up to 28.7 µM
# Summary of the method: as §1
# TAB165 = assay: as above; conditions: P. falciparum in erythrocytes, SYBR Green DNA, 72 h; series mostly up to 28.7 µM
# Summary of the method: as §1
# W2 = assay: as above; conditions: P. falciparum in erythrocytes, SYBR Green DNA, 72 h; series mostly up to 28.7 µM
# Summary of the method: as §1
# CRL-7250 = normal cell line; assay: Cytotoxic Profiling of Annotated Libraries Using Quantitative High-Throughput Screening (AID 1296008); conditions: Five cell lines viability, CellTiter-Glo ATP luminescence, 48-72 h; active compounds read low
# Summary of the method: (§2)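 Cells exposed to compounds for 48 or 72 hr at 37 degrees Celsius. Viability read as ATP-coupled luminescence with CellTiter-Glo after 10 min at room temperature.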
# HEK293 = assay: as above; conditions: Five cell lines viability, CellTiter-Glo ATP luminescence, 48-72 h; active compounds read low
# Summary of the method: as §2
# HaCat [1] = assay: as above; conditions: Five cell lines viability, CellTiter-Glo ATP luminescence, 48-72 h; active compounds read low
# Summary of the method: as §2
# KB-3-1 = assay: as above; conditions: Five cell lines viability, CellTiter-Glo ATP luminescence, 48-72 h, active compounds read low
# Summary of the method: as §2
# NIH3T3 = assay: as above; conditions: Five cell lines viability, CellTiter-Glo ATP luminescence, 48-72 h; active compounds read low
# Summary of the method: as §2
# HACAT [2] = assay: qHTS assay to identify novel small-molecules to repurpose for Merkel cell carcinoma treatment (AID 1296009); conditions: MCC and control cell lines, CellTiter-Glo viability, 72 h; at 44.8 µM (top of the series) unless noted
# Summary of the method: (§3)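 CellTiter-Glo luminescence after 72 hr compound exposure at 37 degree celsius gave cell viability. Libraries NPC and MIPE were run as 8- and 11-point dose responses; RLUs normalized to DMSO (negative) and no-cell (cytotoxicity) controls.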
# MCC-13 = assay: as above; conditions: MCC and control cell lines, CellTiter-Glo viability, 72 h; series mostly up to 46 µM
# Summary of the method: as §3
# MCC-26 = assay: as above; conditions: MCC and control cell lines, CellTiter-Glo viability, 72 h; series mostly up to 46 µM
# Summary of the method: as §3
# MKL-1 = assay: as above; conditions: MCC and control cell lines, CellTiter-Glo viability, 72 h; series mostly up to 46 µM
# Summary of the method: as §3
# Also: nearly all actives have a fitted effect of over 60% in size.
compound,measurement,setting,value
O=C(NCN1CCOCC1)c1cnccn1,Potency,P94_40,inactive
same,Potency,PAD,inactive
same,Potency,PC15,inactive
same,Potency,PC26,inactive
same,Potency,PC49,inactive
same,Potency,SC27B,inactive
same,Potency,TAB109,inactive
same,Potency,TAB113,inactive
same,Potency,TAB165,inactive
same,Potency,W2,inactive
same,max response,CRL-7250,3.76%
same,max response,HEK293,3.79%
same,outcome,HaCat [1],inactive
same,max response,KB-3-1,-13.5%
same,max response,NIH3T3,-0.98%
same,outcome,HACAT [2],inactive
same,outcome,MCC-13,inactive
same,outcome,MCC-26,inactive
same,outcome,MKL-1,inactive
CCOC(=O)[C@H](CCc1ccccc1)N[C@@H](C)C(=O)N1CCC[C@H]1C(=O)O,Potency,P94_40,inactive
same,Potency,PAD,inactive
same,Potency,PC15,inactive
same,Potency,PC26,inactive
same,Potency,PC49,inactive
same,Potency,SC27B,inactive
same,Potency,TAB109,inactive
same,Potency,TAB113,inactive
same,Potency,TAB165,inactive
same,Potency,W2,inactive
same,max response,CRL-7250,2.02%
same,max response,HEK293,-1.68%
same,outcome,HaCat [1],inactive
same,max response,KB-3-1,7.19%
same,outcome,NIH3T3,inactive
same,outcome,HACAT [2],inactive
same,outcome,MCC-13,inactive
same,outcome,MCC-26,inactive
same,outcome,MKL-1,inactive
CCS(=O)(=O)CCn1c([N+](=O)[O-])cnc1C,Potency,P94_40,inactive
same,Potency,PAD,inactive
same,Potency,PC15,inactive
same,Potency,PC26,inactive
same,Potency,PC49,inactive
same,Potency,SC27B,inactive
same,Potency,TAB109,inactive
same,Potency,TAB113,inactive
same,Potency,TAB165,inactive
same,Potency,W2,inactive
same,outcome,CRL-7250,inactive
same,max response,HEK293,1.79%
same,outcome,HaCat [1],inactive
same,max response,KB-3-1,-0.735%
same,max response,NIH3T3,-2.73%
same,outcome,HACAT [2],inactive
same,outcome,MCC-13,inactive
same,outcome,MCC-26,inactive
same,outcome,MKL-1,inactive
CN1C[C@@H]2C[C@H]1CN2c1cc2c(cc1F)c(=O)c(C(=O)O)cn2C1CC1,Potency,PAD,inactive
same,Potency,PC49,inactive
same,Potency,TAB113,inactive
same,Potency,W2,0.953 µM (active)
same,max response,CRL-7250,2.35%
same,max response,HEK293,-22.9%
same,outcome,HaCat [1],inactive
same,max response,KB-3-1,-8.4%
same,max response,NIH3T3,-10.1%
same,outcome,HACAT [2],inactive [at 17.4 µM]
same,outcome,MCC-13,inactive
same,outcome,MCC-26,inactive
same,outcome,MKL-1,inactive
COc1ccc(Cc2cnc(N)nc2N)cc1OC,Potency,P94_40,inactive
same,Potency,PAD,inactive
same,Potency,PC15,inactive
same,Potency,PC26,inactive
same,Potency,PC49,inactive
same,Potency,SC27B,inactive
same,Potency,TAB109,inactive
same,Potency,TAB113,inactive
same,Potency,TAB165,inactive
same,Potency,W2,inactive
same,max response,CRL-7250,-8.49%
same,max response,HEK293,2.64%
same,outcome,HaCat [1],inactive
same,max response,KB-3-1,-1.92%
same,max response,NIH3T3,-0.487%
same,outcome,HACAT [2],inactive
same,outcome,MCC-13,inactive
same,outcome,MCC-26,inactive
same,outcome,MKL-1,inactive
O=c1[nH]cnc2nc[nH]c12,Potency,P94_40,inactive
same,Potency,PAD,inactive
same,Potency,PC15,inactive
same,Potency,PC26,inactive
same,Potency,PC49,inactive
same,Potency,SC27B,inactive
same,Potency,TAB109,inactive
same,Potency,TAB113,inactive
same,Potency,TAB165,inactive
same,Potency,W2,inactive
same,max response,CRL-7250,-2.48%
same,max response,HEK293,-1.3%
same,outcome,HaCat [1],inactive
same,max response,KB-3-1,-17.5%
same,max response,NIH3T3,-0.611%
same,outcome,HACAT [2],inactive
same,outcome,MCC-13,inactive
same,outcome,MCC-26,inactive
same,outcome,MKL-1,inactive
CCN1CC(CCN2CCOCC2)C(c2ccccc2)(c2ccccc2)C1=O (stereo not drawn),Potency,PAD,inactive
same,Potency,PC15,inactive
same,Potency,PC26,inactive
same,Potency,PC49,inactive
same,Potency,SC27B,inactive
same,Potency,TAB113,inactive
same,Potency,TAB165,inactive
same,Potency,W2,9.53 µM (active)
same,max response,CRL-7250,2.93%
same,max response,HEK293,-5.24%
same,outcome,HaCat [1],inactive
same,max response,KB-3-1,-4.5%
same,max response,NIH3T3,2.99%
same,outcome,HACAT [2],inactive
same,outcome,MCC-13,inactive
same,outcome,MCC-26,inactive
same,outcome,MKL-1,inactive
O=C(/C=C/c1ccccc1)OCc1ccccc1,Potency,P94_40,inactive
same,Potency,PAD,inactive
same,Potency,PC15,inactive
same,Potency,PC26,inactive
same,Potency,PC49,inactive
same,Potency,SC27B,inactive
same,Potency,TAB109,inactive
same,Potency,TAB113,inactive
same,Potency,TAB165,inactive
same,Potency,W2,inactive
same,max response,CRL-7250,1.75%
same,max response,HEK293,-4.12%
same,outcome,HaCat [1],inactive
same,max response,KB-3-1,21.2%
same,max response,NIH3T3,-4.12%
same,outcome,HACAT [2],inactive
same,outcome,MCC-13,inactive
same,outcome,MCC-26,inactive
same,outcome,MKL-1,inactive
O=C(NCCCN1CCOCC1)c1ccc(Cl)cc1,Potency,P94_40,inactive
same,Potency,PAD,inactive
same,Potency,PC15,inactive
same,Potency,PC26,inactive
same,Potency,PC49,inactive
same,Potency,SC27B,inactive
same,Potency,TAB109,inactive
same,Potency,TAB113,inactive
same,Potency,TAB165,inactive
same,Potency,W2,inactive
same,max response,CRL-7250,-10.4%
same,max response,HEK293,1.26%
same,outcome,HaCat [1],inactive
same,max response,KB-3-1,1.85%
same,outcome,NIH3T3,inactive
same,outcome,HACAT [2],inactive
same,outcome,MCC-13,inactive
same,outcome,MCC-26,inactive
same,outcome,MKL-1,inactive
